Consider ten compounds from PubChem BioAssay (NCI).

Molecules are shown by their SMILES. About 79,000 compounds went through this panel and 15% of them were active in at least one assay; those are over-represented in the sample as a whole. Unmarked numbers belong to inactive results. The source made the active and inactive calls. Rule as the data show it: active = growth inhibition above about 70%; inactive = the rest.

Assay [1] can be described thus: NCI Yeast Anticancer Drug Screen. Data for the rad50 strain (AID 155).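 Also: 0% = growth of vehicle-only cultures of the same strain.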 The conditions noted are these: S. cerevisiae rad50 strain growth inhibition, active compounds read high. The method in brief:
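Relative growth inhibition (compound vs vehicle) was measured in yeast with a defined repair-gene alteration.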

Assay [2] in a line: NCI Yeast Anticancer Drug Screen. Data for the mec2-1 strain (AID 157). The conditions noted are these: S. cerevisiae mec2-1 strain, active compounds read high. In a few lines:
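Readout is yeast growth inhibition, normalised to vehicle-treated controls, in the mec2-1 strain exposed to compound.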

The nature of assay [3]: NCI Yeast Anticancer Drug Screen. Data for the sgs1 mgt1 strain (AID 161).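 Also: 0% = growth of cultures given vehicle only.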 The conditions noted are these: S. cerevisiae sgs1 mgt1 strain, active compounds read high. In a few lines: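 Percent growth inhibition was derived by comparing compound-exposed mutant yeast with vehicle-exposed cultures. The strain carries alterations in DNA damage repair.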
The nature of assay [4]: NCI Yeast Anticancer Drug Screen. Data for the cln2 rad14 strain (AID 165).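 Also: 0% = growth equal to vehicle treated cultures.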 The conditions noted are these: S. cerevisiae cln2 rad14 strain, active compounds read high. The method in brief: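 Relative to vehicle controls, growth inhibition of compound-treated cln2 rad14 yeast was recorded.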
Assay [5] is described as follows: NCI Yeast Anticancer Drug Screen. Data for the bub3 strain (AID 167). The note with it: S. cerevisiae bub3 mutant strain, active compounds read high. The method in brief:
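Screening used yeast with an engineered genetic alteration affecting cell cycle control. Compound-exposed cultures were compared with vehicle cultures, and reduced growth was taken as inhibition.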

A short description of assay [6]: NCI Yeast Anticancer Drug Screen. Data for the mlh1 rad18 strain (AID 175). The note with it: S. cerevisiae mlh1 rad18 strain growth inhibition, active compounds read high. In a few lines:
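Test agents were incubated with a yeast strain of defined genotype (DNA damage repair defect). Inhibition of growth was derived by comparison with vehicle-exposed cultures.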

Setting [7] is: at 5.0 µM (retest, dose inferred, filed as 0.5).
Where [8] appears, read: at 50.0 µM (retest, dose inferred, filed as 5.0).

As to `C/C(=N\N=C(N)N)c1ccc2c(c1)Cc1cc(/C(C)=N/N=C(N)N)ccc1-2`, the growth inhibition in assay [1] (setting [7]) is 42%; in assay [1] (setting [8]), 98% (active); in assay [1] (at 50.0 µM), 87.8% (active); in assay [2] (setting [7]), 40%; in assay [2] (setting [8]), 99% (active); in assay [2] (at 50.0 µM), 88.8% (active). Moreover, the growth inhibition in assay [3] (setting [7]) is 39%; in assay [3] (setting [8]), 99% (active); in assay [3] (at 50.0 µM), 84.7% (active); in assay [4] (setting [7]), 43%; in assay [4] (setting [8]) it was 99% (active); in assay [4] (at 50.0 µM) it was 87.2% (active). Further, the growth inhibition was 52% in assay [5] (setting [7]); 98% (active) in assay [5] (setting [8]); 83.3% (active) in assay [5] (at 50.0 µM); 54% in assay [6] (setting [7]); 98% (active) in assay [6] (setting [8]); 90% (active) in assay [6] (at 50.0 µM).
As for `Clc1ccccc1CN1COc2c(cc(Cl)c3cccnc23)C1`, the growth inhibition in assay [1] (setting [7]) was 21%; in assay [1] (setting [8]) it was 99% (active); in assay [1] (at 50.0 µM) it was 98.6% (active); in assay [2] (setting [7]), 6%; in assay [2] (setting [8]), 99% (active); in assay [2] (at 50.0 µM), 99.5% (active). Besides, the growth inhibition is 87% (active) in assay [3] (setting [7]); 100% (active) in assay [3] (setting [8]); 99.4% (active) in assay [3] (at 50.0 µM); 6% in assay [4] (setting [7]); 99% (active) in assay [4] (setting [8]); 98.8% (active) in assay [4] (at 50.0 µM). Besides, the growth inhibition in assay [5] (setting [7]) was 61%; in assay [5] (setting [8]) it was 99% (active); in assay [5] (at 50.0 µM) it was 99.3% (active); in assay [6] (setting [7]), 97% (active); in assay [6] (setting [8]) it was 99% (active); in assay [6] (at 50.0 µM) it was 99% (active).
For the compound `C(=C\[P+](c1ccccc1)(c1ccccc1)c1ccccc1)/c1ccccc1`, the growth inhibition is 86% (active) in assay [1] (setting [7]); 99% (active) in assay [1] (setting [8]); 98.8% (active) in assay [1] (at 50.0 µM); 94% (active) in assay [2] (setting [7]); 99% (active) in assay [2] (setting [8]); 99.7% (active) in assay [2] (at 50.0 µM). Moreover, the growth inhibition was 80% (active) in assay [3] (setting [7]); 99% (active) in assay [3] (setting [8]); 99.2% (active) in assay [3] (at 50.0 µM); 76% (active) in assay [4] (setting [7]); 98% (active) in assay [4] (setting [8]); 98.1% (active) in assay [4] (at 50.0 µM). The growth inhibition in assay [5] (setting [7]) was 85% (active); in assay [5] (setting [8]), 98% (active); in assay [5] (at 50.0 µM), 98.8% (active); in assay [6] (setting [7]), 91% (active); in assay [6] (setting [8]), 98% (active); in assay [6] (at 50.0 µM), 99.1% (active).
For `c1ccc2c(c1)Sc1nccc3ccnc-2c13`, the growth inhibition in assay [1] (setting [7]) was 92% (active); in assay [1] (setting [8]), 95% (active); in assay [1] (at 50.0 µM), 82.3% (active); in assay [2] (setting [7]), 28%; in assay [2] (setting [8]), 93% (active); in assay [2] (at 50.0 µM), 79.3% (active). For the same compound, the growth inhibition in assay [3] (setting [7]) is 23%; in assay [3] (setting [8]), 92% (active); in assay [3] (at 50.0 µM) it was 80.7% (active); in assay [4] (setting [7]), 10%; in assay [4] (setting [8]), 88% (active); in assay [4] (at 50.0 µM), 72.8% (active). Besides, the growth inhibition in assay [5] (setting [7]) is 25%; in assay [5] (setting [8]) it was 92% (active); in assay [5] (at 50.0 µM), 79.7% (active); in assay [6] (setting [7]) it was 50%; in assay [6] (setting [8]), 91% (active); in assay [6] (at 50.0 µM) it was 79.2% (active).
Turning to `N=c1ccc2c(c1)[nH]c1c3ccccc3[nH]c3cccc2c31`, the growth inhibition was 81% (active) in assay [1] (setting [7]); 98% (active) in assay [1] (setting [8]); 81.8% (active) in assay [1] (at 50.0 µM); 27% in assay [2] (setting [7]); 98% (active) in assay [2] (setting [8]); 84% (active) in assay [2] (at 50.0 µM). For the same compound, the growth inhibition in assay [3] (setting [7]) was 23%; in assay [3] (setting [8]), 98% (active); in assay [3] (at 50.0 µM), 89.1% (active); in assay [4] (setting [7]), 21%; in assay [4] (setting [8]), 98% (active); in assay [4] (at 50.0 µM), 90% (active). The growth inhibition in assay [5] (setting [7]) was 18%; in assay [5] (setting [8]), 98% (active); in assay [5] (at 50.0 µM) it was 88.3% (active); in assay [6] (setting [7]) it was 33%; in assay [6] (setting [8]), 97% (active); in assay [6] (at 50.0 µM) it was 87% (active).
As for `Cc1ccccc1NC(=O)C(=O)C(C#N)c1c(Cl)cccc1Cl` (stereo not given), the growth inhibition in assay [1] (setting [7]) was -13%; in assay [1] (setting [8]), 15%; in assay [1] (at 50.0 µM) it was -15.6%; in assay [2] (setting [7]) it was 6%; in assay [2] (setting [8]), 11%; in assay [2] (at 50.0 µM), 17.1%. In addition, the growth inhibition in assay [3] (setting [7]) was -2%; in assay [3] (setting [8]), 2%; in assay [3] (at 50.0 µM) it was 25.6%; in assay [4] (setting [7]), 0%; in assay [4] (setting [8]) it was 10%; in assay [4] (at 50.0 µM), -12.1%. The growth inhibition in assay [5] (setting [7]) was -3%; in assay [5] (setting [8]), 25%; in assay [5] (at 50.0 µM), 14.7%; in assay [6] (setting [7]), 2%; in assay [6] (setting [8]), 3%; in assay [6] (at 50.0 µM), 25.9%.
Consider `Cc1ccc2c(c1)NC(=O)C(N=[N+]=[N-])(c1ccccc1)C2=O` (stereo not given), for which the growth inhibition was -25% in assay [1] (setting [7]); 97% (active) in assay [1] (setting [8]); 89.8% (active) in assay [1] (at 50.0 µM); -2% in assay [2] (setting [7]); 93% (active) in assay [2] (setting [8]); 91.3% (active) in assay [2] (at 50.0 µM). For the same compound, the growth inhibition in assay [3] (setting [7]) was -1%; in assay [3] (setting [8]) it was 97% (active); in assay [3] (at 50.0 µM), 90.2% (active); in assay [4] (setting [7]), 10%; in assay [4] (setting [8]), 71% (active); in assay [4] (at 50.0 µM) it was 91.3% (active). Moreover, the growth inhibition in assay [5] (setting [7]) was -7%; in assay [5] (setting [8]), 98% (active); in assay [5] (at 50.0 µM), 92.3% (active); in assay [6] (setting [7]), -4%; in assay [6] (setting [8]), 98% (active); in assay [6] (at 50.0 µM), 70.4% (active).
For `CC/C(=N\OC(=O)Nc1ccccc1)c1ccc(OC(=O)Nc2ccccc2)cc1`, the growth inhibition in assay [1] (setting [7]) is 4%; in assay [1] (setting [8]), 22%; in assay [1] (at 50.0 µM), 60.5%; in assay [2] (setting [7]), -7%; in assay [2] (setting [8]) it was 58%; in assay [2] (at 50.0 µM), 55%. The growth inhibition was 2% in assay [3] (setting [7]); 46% in assay [3] (setting [8]); 76.8% (active) in assay [3] (at 50.0 µM); -4% in assay [4] (setting [7]); 7% in assay [4] (setting [8]); 49.6% in assay [4] (at 50.0 µM). Further, the growth inhibition was 1% in assay [5] (setting [7]); 48% in assay [5] (setting [8]); 33.1% in assay [5] (at 50.0 µM); 2% in assay [6] (setting [7]); 24% in assay [6] (setting [8]); 76.1% (active) in assay [6] (at 50.0 µM).
For `Nc1ccc(C(=O)Oc2cccccc2=O)cc1`, the growth inhibition was 3% in assay [1] (setting [7]); 36% in assay [1] (setting [8]); 82% (active) in assay [1] (at 50.0 µM); 2% in assay [2] (setting [7]); 32% in assay [2] (setting [8]); 42.9% in assay [2] (at 50.0 µM). Moreover, the growth inhibition in assay [3] (setting [7]) was 7%; in assay [3] (setting [8]), 52%; in assay [3] (at 50.0 µM) it was 91.5% (active); in assay [4] (setting [7]), 3%; in assay [4] (setting [8]), 20%; in assay [4] (at 50.0 µM) it was 16.1%. Further, the growth inhibition is -1% in assay [5] (setting [7]); 32% in assay [5] (setting [8]); 77.2% (active) in assay [5] (at 50.0 µM); 4% in assay [6] (setting [7]); 78% (active) in assay [6] (setting [8]); 95.4% (active) in assay [6] (at 50.0 µM).
On to `CN(C)CCOC(=O)C1(CCC2CCCCC2)CCCCC1`, for which the growth inhibition is 0% in assay [1] (setting [7]); 80% (active) in assay [1] (setting [8]); 96.9% (active) in assay [1] (at 50.0 µM); -1% in assay [2] (setting [7]); 17% in assay [2] (setting [8]); 30.9% in assay [2] (at 50.0 µM). The growth inhibition was -2% in assay [3] (setting [7]); 57% in assay [3] (setting [8]); 60.5% in assay [3] (at 50.0 µM); -3% in assay [4] (setting [7]); 37% in assay [4] (setting [8]); 18.7% in assay [4] (at 50.0 µM). Further, the growth inhibition in assay [5] (setting [7]) is 1%; in assay [5] (setting [8]) it was 32%; in assay [5] (at 50.0 µM), 85% (active); in assay [6] (setting [7]), -2%; in assay [6] (setting [8]), 77% (active); in assay [6] (at 50.0 µM), 93.3% (active).
